Results on 8 compounds are retold here after PubChem BioAssay (NCI).

What all share (assay): NCI-60 one-dose screen, 48 h (100 = growth as untreated, 0 = no growth, -100 = all killed)
The test system of one assay is HCT-15 colon. To be noted: 10 µM unless noted.
The test system of a further assay is HT29 colon. The settings on record: 10 µM unless noted.
In a further assay the test system is SNB-75 CNS. To be noted: 10 µM unless noted.
The subject of a further assay is SNB-19 CNS. To be noted: 10 µM unless noted.
The next assay concerns PC-3 prostate. To be noted: 10 µM unless noted.
In another assay the test system is SK-MEL-5 melanoma. The settings on record: 10 µM unless noted.
Another assay deals with UACC-62 melanoma. The settings on record: 10 µM unless noted.
The next assay has as its system LOX IMVI melanoma. The settings on record: 10 µM unless noted.
The next assay concerns SK-MEL-28 melanoma. The settings on record: 10 µM unless noted.
The next assay deals with SK-MEL-2 melanoma. To be noted: 10 µM unless noted.
For another assay, the system named is EKVX NSCLC. The settings on record: 10 µM.
The next assay relates to SN12C renal. The settings on record: 10 µM unless noted.
The next assay relates to UO-31 renal. The settings on record: 10 µM unless noted.
The subject of another assay is TK-10 renal. The settings on record: 10 µM unless noted.
In another assay the test system is ACHN renal. To be noted: 10 µM unless noted.
Another assay concerns CAKI-1 renal. To be noted: 10 µM unless noted.
A further assay concerns A498 renal. The settings on record: 10 µM unless noted.
A further assay deals with CCRF-CEM leukemia. To be noted: 10 µM.
Another assay concerns MOLT-4 leukemia. To be noted: 10 µM unless noted.

The panel holds about 83,000 compounds, 20% with a hit somewhere; the sample as a whole holds those more often.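 Cell lines were cultured in 96-well plates, exposed to a single compound concentration, and assessed for percent growth 48 hours later.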 Values without a mark were called inactive. The source made the active and inactive calls. How the source made its calls: active means growth percent below 10; inactive means the rest.

In the case of `Nc1nc2c(c3cnccc13)C(c1cccc(Br)c1)Cc1cnccc1-2` (centres undefined), the growth in the assay on HCT-15 colon was 7.06% (active); in the assay with HT29 colon, 4.32% (active); in the assay with SNB-75 CNS it was 18.9%; in the assay on SNB-19 CNS it was 24%; in the assay with PC-3 prostate it was 11.6%; with SK-MEL-5 melanoma it was -30.4% (active). The growth was 21.8% with UACC-62 melanoma; 8.43% (active) in the assay with LOX IMVI melanoma; 49.4% with SK-MEL-28 melanoma; 27.2% in the assay on SK-MEL-2 melanoma; 27.6% with EKVX NSCLC; 27.5% in the assay with SN12C renal. Also, the growth in the assay on UO-31 renal is 21.4%; in the assay on TK-10 renal, 28.5%; with ACHN renal, 16.7%; with CAKI-1 renal, 25.6%; in the assay on A498 renal, -10.6% (active); in the assay on CCRF-CEM leukemia, 6.84% (active). In the assay on MOLT-4 leukemia, the growth is 11.6%.
With `N=C(N)c1ccc(-c2ccc(-c3cc(Cl)cc(Cl)c3)s2)cc1`, the growth is -85.9% (active) in the assay with HCT-15 colon; -38% (active) in the assay with HT29 colon; -90.6% (active) in the assay with SNB-75 CNS; -73.5% (active) in the assay with SNB-19 CNS; -81.6% (active) in the assay with PC-3 prostate; -93.7% (active) with SK-MEL-5 melanoma. Besides, the growth in the assay with UACC-62 melanoma was -80.4% (active); in the assay on LOX IMVI melanoma it was -78.6% (active); in the assay on SK-MEL-28 melanoma it was -86.4% (active); with SK-MEL-2 melanoma, -46.1% (active); in the assay on EKVX NSCLC, -72% (active); in the assay on SN12C renal it was -77% (active). Besides, the growth in the assay with UO-31 renal is -77.5% (active); in the assay on TK-10 renal, -74.8% (active); in the assay on ACHN renal, -94.4% (active); in the assay on CAKI-1 renal it was -90.2% (active); with A498 renal, -94.6% (active); in the assay on CCRF-CEM leukemia, -67.1% (active). Also, the growth in the assay on MOLT-4 leukemia was -50.3% (active).
For `COc1cc(-c2cc3cnccc3c3nc(N)c4ccncc4c23)cc(OC)c1OC`, the growth in the assay with HCT-15 colon is 38.5%; in the assay on HT29 colon, 47.6%; with SNB-75 CNS, -2.5% (active); in the assay with SNB-19 CNS, 53.3%; in the assay on PC-3 prostate it was 37.3%; in the assay on SK-MEL-5 melanoma, 44.6%. Also, the growth is 41.6% with UACC-62 melanoma; 36.1% with LOX IMVI melanoma; 75.3% with SK-MEL-28 melanoma; 70.1% in the assay on SK-MEL-2 melanoma; 55.3% with EKVX NSCLC; 40.7% in the assay with SN12C renal. Besides, the growth with UO-31 renal was 11.9%; in the assay on TK-10 renal, 22.6%; with ACHN renal, 34.5%; with CAKI-1 renal, 43.6%; in the assay with A498 renal, -16.8% (active); in the assay with CCRF-CEM leukemia, 36.5%. The growth with MOLT-4 leukemia was 32.9%.
Turning to `Ic1ccc(SSc2ccc(I)cc2)cc1`, the growth with HCT-15 colon was 99.5%; with HT29 colon it was 95.3%; in the assay with SNB-75 CNS it was 88.4%; in the assay with SNB-19 CNS, 94.6%; in the assay with PC-3 prostate, 58.5%; with SK-MEL-5 melanoma it was 90.8%. The growth is 97.8% in the assay on UACC-62 melanoma; 0.697% (active) with LOX IMVI melanoma; 108% in the assay with SK-MEL-28 melanoma; 105% with SK-MEL-2 melanoma; 99.9% in the assay with EKVX NSCLC; 71.3% in the assay on SN12C renal. The growth in the assay with UO-31 renal was 60.5%; with TK-10 renal it was 84.4%; in the assay with ACHN renal, 113%; in the assay with CCRF-CEM leukemia, 17%; in the assay on MOLT-4 leukemia, 32%.
With `Nc1nc2c(c3ncncc13)C(c1cccc(C(F)(F)F)c1)Cc1ncncc1-2` (centres undefined), the growth in the assay on HCT-15 colon was 27%; with HT29 colon it was 9.73% (active); with SNB-75 CNS, 8.31% (active); in the assay with SNB-19 CNS it was 33.9%; with PC-3 prostate, 26.4%; in the assay with SK-MEL-5 melanoma, 21.1%. The growth was 43.4% in the assay on UACC-62 melanoma; 36.8% in the assay on LOX IMVI melanoma; 63.7% in the assay on SK-MEL-28 melanoma; 48.2% with SK-MEL-2 melanoma; 48% in the assay with EKVX NSCLC; 55.2% in the assay on SN12C renal. Besides, the growth in the assay with UO-31 renal was 51%; in the assay on TK-10 renal, 50.6%; in the assay with ACHN renal, 45%; with CAKI-1 renal, 34.5%; in the assay on A498 renal, -6.07% (active); with CCRF-CEM leukemia, 13.5%. For the same compound, the growth in the assay with MOLT-4 leukemia is 29.2%.
Regarding `COc1cc2ncnc(-n3ncc4cc(NC(=O)Nc5ccc(Cl)c(Cl)c5)ccc43)c2cc1OC`, the growth in the assay with HCT-15 colon was -35.7% (active); in the assay on HT29 colon, -16.7% (active); in the assay on SNB-75 CNS, -57.7% (active); in the assay on SNB-19 CNS, 10.4%; with PC-3 prostate, -57.1% (active); in the assay on SK-MEL-5 melanoma, -82.8% (active). For the same compound, the growth with UACC-62 melanoma was -68.5% (active); in the assay on LOX IMVI melanoma, -77.7% (active); with SK-MEL-28 melanoma, -70.9% (active); with SK-MEL-2 melanoma, -26.6% (active); in the assay with EKVX NSCLC, -16.1% (active); in the assay on SN12C renal, 3.99% (active). For the same compound, the growth in the assay on UO-31 renal is -17.2% (active); in the assay on TK-10 renal, -14.1% (active); with ACHN renal, -61.6% (active); in the assay with CAKI-1 renal it was 8.96% (active); with A498 renal, -22.7% (active); with CCRF-CEM leukemia, 22.3%. Moreover, the growth in the assay on MOLT-4 leukemia is 9.19% (active).
Turning to `COc1ccc(CN2C(=O)/C(=C\C(=O)c3ccc(OCCN4CCCC4)cc3)c3ccccc32)cc1`, the growth in the assay with HCT-15 colon is 37.3%; in the assay on HT29 colon, 9.12% (active); in the assay with SNB-75 CNS it was 73.2%; with SNB-19 CNS it was 97.1%; in the assay on PC-3 prostate, 84%; in the assay with SK-MEL-5 melanoma, 92.7%. Besides, the growth in the assay with UACC-62 melanoma is 88.7%; with LOX IMVI melanoma it was 31.7%; with SK-MEL-28 melanoma, 103%; in the assay on SK-MEL-2 melanoma, 103%; in the assay on EKVX NSCLC, 96.4%; in the assay on SN12C renal, 49.8%. For the same compound, the growth in the assay with UO-31 renal was 56.5%; in the assay on TK-10 renal, 109%; in the assay with ACHN renal, 69.9%; with A498 renal, 88.8%; with CCRF-CEM leukemia it was 2.08% (active); in the assay on MOLT-4 leukemia, 5.57% (active).
Consider `COc1cc2ncnc(Nc3ccc4c(cnn4C(=O)Nc4ccccc4)c3)c2cc1OC`, for which the growth with HCT-15 colon is 83.2%; with HT29 colon, 51.1%; with SNB-75 CNS it was 114%; in the assay with SNB-19 CNS, 95.4%; in the assay on PC-3 prostate, 98.9%; in the assay on SK-MEL-5 melanoma, 90.9%. Besides, the growth with UACC-62 melanoma was 114%; in the assay with LOX IMVI melanoma, 93.2%; with SK-MEL-28 melanoma it was 77.3%; with SK-MEL-2 melanoma, 103%; with EKVX NSCLC it was 85.2%; in the assay on SN12C renal, 82.1%. Besides, the growth was 65.3% with UO-31 renal; 72.3% with TK-10 renal; 94.2% in the assay with ACHN renal; 76.9% in the assay with CAKI-1 renal; 65.1% with A498 renal; 31.6% in the assay on CCRF-CEM leukemia. Besides, the growth in the assay on MOLT-4 leukemia is 80.8%.
